The record followed here is PubChem BioAssay.

Assay [1] in a line: small molecules captured by biotinylated probe aFSTL3 – biochemical, small-molecule microarray, fluorescence 635/667, stem cell growth factor project, primary screen (AID 1064).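 Note: measures binding of the biotinylated anti-FSTL3 antibody to printed compounds.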 The settings on record: higher = more signal.
The nature of assay [2]: binders from COS7 lysate, DM2A8 probe, primary screen, torsin A project, cell lysate, small-molecule microarray, fluorescence 635/667 (AID 1065). The settings on record: higher = more signal, COS7 lysate expressing mutant human TOR1A.
Assay [3] can be described thus: small molecules captured by biotinylated probe aFGF2 – biochemical, small-molecule microarray, fluorescence 635/667, stem cell growth factor project, primary screen (AID 1067).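 Note: measures binding of biotinylated aFGF2 protein to printed compounds on slides; z-score merges feature fluorescence and signal-to-noise across triplicate slides.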 The settings on record: higher = more signal.
Assay [4] is described as follows: small molecules captured by biotinylated probe aFGF10 – biochemical, small-molecule microarray, fluorescence 635/667, stem cell growth factor project, primary screen (AID 1071).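 Note: score merges 667 nm spot intensity and signal to noise from triplicate slides.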 As to conditions: higher = more signal.
Assay [5] concerns the target Neurogenic locus notch homolog protein 2 (Homo sapiens) (UniProt Q04721). Kind of assay: small molecules binding Notch2 protein – biochemical, small-molecule microarray, 635 nm fluorescence, stem cell growth factors, primary screen (AID 1073). As to conditions: higher = more signal.
Assay [6] addresses Pro-neuregulin-1, membrane-bound isoform (Homo sapiens) (UniProt Q02297). Briefly: small molecules binding neuregulin-1 protein – biochemical, small-molecule microarray, fluorescence 635/667, psychiatric disease protein project, primary screen (AID 1075).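 Note: score combines 667 nm spot fluorescence with signal to noise.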 As to conditions: NRG1 binding, 635 nm fluorescence, higher = more signal.
In assay [7] the test system is Neuregulin-1 EGF-like domain. Kind of assay: small molecules binding NRG1 EGF domain – biochemical, small-molecule microarray, 635 nm fluorescence, primary screen (AID 1081).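 Note: binding of the protein to compounds printed on small-molecule microarray slides.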 The settings on record: higher = more signal.
Assay [8] can be described thus: FRG1 expression reporter modulators in myotubes – cell-based, C2C12 myotubes, firefly/Renilla luciferase, luminescence, FRG1 inhibition for FSHD, primary screen (AID 1084). As to conditions: FRG1 promoter luciferase, higher = more signal, called active from +8 up or from −8 down.
Assay [9] is described as follows: small molecules captured by biotinylated probe aFST – biochemical, small-molecule microarray, fluorescence 635/667, stem cell growth factor project, primary screen (AID 1086).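 Note: score merges 667 nm fluorescence with signal-to-noise of each printed compound spot.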 As to conditions: higher = more signal.
Assay [10] in a line: binders of probe aHhip on microarray, primary screen, stem cell growth factor project, biochemical, small-molecule microarray, fluorescence 635/667 (AID 1087).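 Note: score merges spot fluorescence at 667nm with spot signal to noise ratio.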 The settings on record: higher = more signal.
Assay [11] has as its system PRMT1 (protein arginine N-methyltransferase 1). Kind of assay: small molecules binding arginine methyltransferase PRMT1 – biochemical, small-molecule microarray, 635 nm fluorescence, primary screen (AID 1088).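 Note: binding of Prmt1 protein to compounds spotted on small-molecule microarray slides.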 The settings on record: higher = more signal.
The nature of assay [12]: growth effects on S. cerevisiae YJM789 – YJM789 clinical isolate, OD600, 24 h, basal, primary screen (AID 1089).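 Note: growth of clinical yeast isolate S. cerevisiae YJM 789 seeded 1000 cells per well; test concentration not given here.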 The settings on record: higher = more signal, called active from +8 up or from −8 down.
The nature of assay [13]: S. pombe growth modifiers, basal conditions – strain 972, OD600, 24 h, no modulator, primary screen (AID 1090).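 Note: basal condition with compound alone and no growth modifier present; test concentration not given here.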 The settings on record: S. pombe 972 growth, higher = more signal, called active from +8 up or from −8 down.
A short description of assay [14]: budding yeast growth modifiers under rapamycin – strain BY4716, OD600, 96 h, primary screen (AID 1091). Note: test concentration not given here. The settings on record: S. cerevisiae BY4716 + rapamycin, higher = more signal, called active from +8 up or from −8 down.
In assay [15] the target is Torsin-1A-interacting protein 2 (Homo sapiens) (UniProt Q8NFQ8). Briefly: small molecules binding lysate-expressed LULL1 – cell lysate, human LULL1 lysate, 635/667 nm fluorescence, primary screen (AID 1092).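 Note: probe is lysate of COS7 cells overexpressing human LULL1; score merges per-feature 667 nm fluorescence with signal-to-noise.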 As to conditions: small-molecule microarray, hLULL1 lysate binding, 635 nm fluorescence; higher = more signal.
A short description of assay [16]: optical density change of DRC41 E. coli – strain DRC41, OD650, 24 h, E. coli filamentation project, primary screen (AID 1093).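 Note: MC1000 strain lacking acrAB efflux and sulA so SOS filamentation is blocked; test concentration not given here.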 As to conditions: E. coli DRC41 growth, higher = more signal, called active from +8 up or from −8 down.
A short description of assay [17]: probe aLefty2 binding to arrayed compounds – biochemical, biotinylated probe, 635/667 nm fluorescence, primary screen (AID 1094).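 Note: score merges spot fluorescence near 667 nm with spot signal-to-noise ratio.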 The settings on record: small-molecule microarray, higher = more signal.
The subject of assay [18] is Noggin (protein binding on small-molecule microarray). Briefly: small molecules binding Noggin protein – biochemical, 635/667 nm fluorescence, primary screen (AID 1095).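 Note: score merges 667 nm feature fluorescence with signal to noise over triplicate slides.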 As to conditions: 635 nm fluorescence, higher = more signal.
Assay [19] deals with Neurogenic locus notch homolog protein 3 (Homo sapiens) (UniProt Q9UM47). Briefly: small molecules binding NOTCH3 protein – biochemical, 635/667 nm fluorescence, primary screen (AID 1096). As to conditions: small-molecule microarray, 635 nm fluorescence, higher = more signal.
Assay [20] is described as follows: probe aEGFR binding to arrayed compounds – biochemical, biotinylated probe, 635/667 nm fluorescence, primary screen (AID 1097).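 Note: probe is a biotinylated anti-EGFR antibody binding compounds printed on slides; score combines fluorescence near 667 nm and signal to noise of each spot.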 The settings on record: small-molecule microarray, higher = more signal.

The source made the active and inactive calls.

Torsin-1A-interacting protein 2 (Homo sapiens), sequence (Q8NFQ8 whole entry, looked up): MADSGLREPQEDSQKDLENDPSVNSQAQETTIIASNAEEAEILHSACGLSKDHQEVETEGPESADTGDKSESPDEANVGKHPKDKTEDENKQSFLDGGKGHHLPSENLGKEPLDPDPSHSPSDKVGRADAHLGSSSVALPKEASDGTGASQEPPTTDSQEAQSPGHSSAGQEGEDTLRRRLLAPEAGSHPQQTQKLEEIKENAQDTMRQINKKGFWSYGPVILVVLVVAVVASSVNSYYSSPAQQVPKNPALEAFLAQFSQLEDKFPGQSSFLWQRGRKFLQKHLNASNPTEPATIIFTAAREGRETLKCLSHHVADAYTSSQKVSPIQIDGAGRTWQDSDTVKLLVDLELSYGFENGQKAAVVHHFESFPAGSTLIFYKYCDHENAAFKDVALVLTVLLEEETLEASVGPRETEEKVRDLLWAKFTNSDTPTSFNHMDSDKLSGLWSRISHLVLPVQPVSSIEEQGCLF
Pro-neuregulin-1, membrane-bound isoform (Homo sapiens), sequence (Q02297 whole entry, looked up, the tested form may be a part, canonical isoform): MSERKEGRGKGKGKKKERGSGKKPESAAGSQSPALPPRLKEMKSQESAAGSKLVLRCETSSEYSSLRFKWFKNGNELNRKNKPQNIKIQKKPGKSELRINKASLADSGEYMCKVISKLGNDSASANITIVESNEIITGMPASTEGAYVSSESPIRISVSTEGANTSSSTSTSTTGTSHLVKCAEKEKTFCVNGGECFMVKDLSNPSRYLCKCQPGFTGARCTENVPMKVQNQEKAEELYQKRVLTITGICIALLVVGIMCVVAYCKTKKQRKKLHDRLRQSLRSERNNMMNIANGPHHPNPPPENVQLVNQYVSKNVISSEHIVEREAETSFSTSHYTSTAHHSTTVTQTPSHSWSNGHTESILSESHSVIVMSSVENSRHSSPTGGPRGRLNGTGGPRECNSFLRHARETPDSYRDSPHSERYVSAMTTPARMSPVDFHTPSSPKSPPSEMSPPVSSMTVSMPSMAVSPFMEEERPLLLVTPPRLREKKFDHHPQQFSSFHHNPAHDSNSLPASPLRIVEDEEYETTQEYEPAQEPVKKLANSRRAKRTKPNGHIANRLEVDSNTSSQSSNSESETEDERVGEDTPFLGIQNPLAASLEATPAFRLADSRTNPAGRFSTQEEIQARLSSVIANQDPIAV
Neurogenic locus notch homolog protein 3 (Homo sapiens), sequence (Q9UM47 whole entry, looked up): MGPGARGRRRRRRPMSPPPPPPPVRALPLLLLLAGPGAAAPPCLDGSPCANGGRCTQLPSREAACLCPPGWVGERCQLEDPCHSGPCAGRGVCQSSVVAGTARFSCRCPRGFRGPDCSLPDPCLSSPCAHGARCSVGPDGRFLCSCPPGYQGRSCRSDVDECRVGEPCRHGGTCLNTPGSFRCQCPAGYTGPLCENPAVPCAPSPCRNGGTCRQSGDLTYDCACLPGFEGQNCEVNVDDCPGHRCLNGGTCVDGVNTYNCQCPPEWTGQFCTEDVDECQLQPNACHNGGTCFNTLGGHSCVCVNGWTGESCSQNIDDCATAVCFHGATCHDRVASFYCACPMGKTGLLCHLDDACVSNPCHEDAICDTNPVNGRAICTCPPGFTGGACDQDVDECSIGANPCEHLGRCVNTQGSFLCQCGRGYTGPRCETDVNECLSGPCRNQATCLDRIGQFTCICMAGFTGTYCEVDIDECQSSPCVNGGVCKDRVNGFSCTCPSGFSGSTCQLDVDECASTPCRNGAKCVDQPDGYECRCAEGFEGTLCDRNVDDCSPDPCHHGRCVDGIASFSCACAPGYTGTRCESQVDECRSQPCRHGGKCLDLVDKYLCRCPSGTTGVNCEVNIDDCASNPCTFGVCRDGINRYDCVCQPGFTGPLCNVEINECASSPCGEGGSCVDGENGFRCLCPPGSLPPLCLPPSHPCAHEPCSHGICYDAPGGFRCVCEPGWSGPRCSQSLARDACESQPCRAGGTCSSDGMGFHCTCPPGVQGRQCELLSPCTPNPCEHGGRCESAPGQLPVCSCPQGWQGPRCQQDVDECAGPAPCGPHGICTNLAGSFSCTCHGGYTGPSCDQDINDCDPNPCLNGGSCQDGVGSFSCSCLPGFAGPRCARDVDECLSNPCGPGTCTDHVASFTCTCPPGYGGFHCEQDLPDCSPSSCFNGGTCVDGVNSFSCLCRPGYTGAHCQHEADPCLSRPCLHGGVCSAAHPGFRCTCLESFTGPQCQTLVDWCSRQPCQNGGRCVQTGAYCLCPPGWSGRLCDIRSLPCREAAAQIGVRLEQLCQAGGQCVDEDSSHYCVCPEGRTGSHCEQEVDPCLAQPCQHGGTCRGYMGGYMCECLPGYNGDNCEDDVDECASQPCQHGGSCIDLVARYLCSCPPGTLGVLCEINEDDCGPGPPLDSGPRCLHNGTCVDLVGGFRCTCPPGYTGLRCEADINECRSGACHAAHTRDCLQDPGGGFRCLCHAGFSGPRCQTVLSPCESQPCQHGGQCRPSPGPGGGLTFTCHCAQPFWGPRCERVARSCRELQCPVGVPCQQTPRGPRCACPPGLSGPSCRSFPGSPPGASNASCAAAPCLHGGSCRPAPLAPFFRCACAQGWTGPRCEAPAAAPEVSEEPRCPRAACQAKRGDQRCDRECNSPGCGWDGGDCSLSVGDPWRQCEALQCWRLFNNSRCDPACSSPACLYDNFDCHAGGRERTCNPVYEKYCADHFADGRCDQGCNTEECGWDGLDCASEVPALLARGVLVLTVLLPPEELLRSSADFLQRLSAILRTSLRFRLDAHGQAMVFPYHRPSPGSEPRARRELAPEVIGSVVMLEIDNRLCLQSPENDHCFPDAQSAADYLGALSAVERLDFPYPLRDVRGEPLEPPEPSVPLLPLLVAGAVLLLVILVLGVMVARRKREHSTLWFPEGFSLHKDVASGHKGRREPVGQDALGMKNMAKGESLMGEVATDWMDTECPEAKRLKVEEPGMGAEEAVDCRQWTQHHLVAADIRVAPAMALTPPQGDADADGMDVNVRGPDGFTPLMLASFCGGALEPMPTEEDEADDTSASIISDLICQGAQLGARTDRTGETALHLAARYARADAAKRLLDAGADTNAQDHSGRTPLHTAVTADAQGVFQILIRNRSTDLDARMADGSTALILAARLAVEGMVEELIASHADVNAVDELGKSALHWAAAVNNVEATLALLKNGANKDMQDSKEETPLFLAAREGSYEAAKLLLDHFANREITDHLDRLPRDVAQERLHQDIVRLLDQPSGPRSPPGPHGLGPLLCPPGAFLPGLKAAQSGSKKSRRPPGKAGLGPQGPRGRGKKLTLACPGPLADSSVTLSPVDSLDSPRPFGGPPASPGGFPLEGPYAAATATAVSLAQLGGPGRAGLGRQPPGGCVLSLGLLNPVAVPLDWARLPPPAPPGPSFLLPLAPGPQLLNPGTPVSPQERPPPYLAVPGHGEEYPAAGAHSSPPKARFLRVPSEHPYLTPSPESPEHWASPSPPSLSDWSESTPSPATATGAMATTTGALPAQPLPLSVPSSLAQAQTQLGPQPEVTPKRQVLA

In the case of `COc1ccc([Si](C)(C)[C@@H]2[C@@H](CCn3cc([C@H](O)c4ccccc4)nn3)O[C@]3(C(=O)N(c4ccccc4)c4ccccc43)[C@H]2C)cc1`, the composite z-score in assay [1] was -0.162; in [2], 0.297; in assay [3], -0.0824; in assay [4] it was 0.211; in [5], 0.0701; in [6], 0.336. Besides, the composite z-score in assay [7] is 0.75; in [9], -0.0029; in [10], -0.122; in [11], 1.11; in assay [15], 0.986; in assay [17], -0.0998. Further, the composite z-score is 0.431 in assay [18], 0.281 in assay [19] and -0.0452 in assay [20]. Further, the z-score in assay [8] was -0.587 (inactive); in [12], -0.613 (inactive); in [13] it was -0.101 (inactive); in assay [14] it was 1.43 (inactive); in assay [16], 1.15 (inactive).
On to `CC(C)[Si]1(C(C)C)OCc2cc(-c3ccc(-c4ccc(Cl)c(Cl)c4)o3)nc(CCc3ccccc3)c21`, for which the composite z-score in [1] is 0.0051; in assay [2], -0.217; in [3], -0.0332; in assay [4], -0.175; in [5] it was -0.412; in assay [6], 0.572. Further, the composite z-score is 0.261 in assay [7]; -0.0731 in assay [9]; -0.201 in [10]; -0.45 in [11]; 0.797 in [15]; -0.19 in assay [17]. Moreover, the composite z-score was 0.0365 in assay [18], -0.428 in assay [19] and -0.218 in assay [20]. Further, the z-score in assay [8] is 0.999 (inactive); in assay [12], -0.773 (inactive); in [13], -3.07 (inactive); in assay [14] it was 0.952 (inactive); in [16], 1.15 (inactive).
As for `Cc1ccccc1C(O)C1C=CC2C(=O)N(c3ccccc3)C(=O)C2N1Nc1ccc([N+](=O)[O-])cc1` (stereo not given), the composite z-score in assay [1] is -0.0848; in assay [2] it was 0.804; in assay [3], -0.0271; in assay [4], 0.681; in [5], 1.07; in [6] it was 1.87. The composite z-score in assay [7] is 1.27; in assay [9], 0.886; in assay [10], -0.189; in assay [11], 1.45; in assay [15], 3.39; in assay [17] it was 0.0839. The figures for the composite z-score in [18], in assay [19] and in assay [20] were 0.327, 1.05 and 0.156, respectively. In addition, the z-score was -1.24 (inactive) in assay [8]; -0.715 (inactive) in [12]; 0.796 (inactive) in [13]; 2.67 (inactive) in assay [14]; 0.13 (inactive) in assay [16].
`CCCCC(=C=CC[C@H](O)c1ccc(OCCO)cc1)C[C@H](O)c1cc(Cl)cc(Cl)c1O`: the composite z-score in assay [1] is -0.268; in assay [2] it was 0.092; in assay [3], -0.186; in [4] it was 0.214; in [5], 0.323; in [6] it was 1.05. Also, the composite z-score in assay [7] was 0.965; in assay [9], 0.236; in assay [10] it was -0.264; in assay [11] it was 1.18; in assay [15], 1.54; in [17], -0.192. Also, the composite z-score was 0.563 in assay [18], 0.62 in assay [19] and -0.183 in assay [20]. Besides, the z-score was -2 (inactive) in [8]; 0.294 (inactive) in [12]; -3.5 (inactive) in assay [13]; -0.15 (inactive) in assay [14]; 0.0374 (inactive) in assay [16].
Consider `CCCCCCCCCCC(O)C1C=CC2C(=O)N(C)C(=O)C2N1Nc1cc(OC)c(OC)c(OC)c1` (stereo not given), for which the composite z-score in assay [1] is 0.736; in assay [2], -0.157; in assay [3], -0.194; in assay [4] it was -0.873; in assay [5], -0.717; in assay [6] it was 0.55. The composite z-score in assay [7] was -0.199; in assay [9], 0.0296; in assay [10], -0.21; in [11], -0.415; in [15], 1.54; in assay [17] it was -0.161. The composite z-score in assay [18] was -1.3; in assay [19], -0.713; in assay [20] it was -0.189. Also, the z-score in assay [8] was 0.507 (inactive); in assay [12], 0.692 (inactive); in [13], 0.134 (inactive); in assay [14], -1.17 (inactive); in [16], -1.74 (inactive).
